{"source": "PubChem BioAssay AID2642", "about": "(Johns Hopkins Ion Channel Center, 2010)", "note": "Screen size: about 310,000 compounds; about 3,900 (1.3%) were called active.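 The calls were made as follows: active = compounds whose thallium flux B-score, printed positive for inhibition, exceeds three library SD while starting fluorescence stays within three; inactive = the rest.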 The full list was thinned out, with actives kept by preference.", "data": [{"biological_target": "Potassium voltage-gated channel subfamily KQT member 1 (Homo sapiens) (UniProt P51787)", "sequence (P51787 whole entry, looked up)": "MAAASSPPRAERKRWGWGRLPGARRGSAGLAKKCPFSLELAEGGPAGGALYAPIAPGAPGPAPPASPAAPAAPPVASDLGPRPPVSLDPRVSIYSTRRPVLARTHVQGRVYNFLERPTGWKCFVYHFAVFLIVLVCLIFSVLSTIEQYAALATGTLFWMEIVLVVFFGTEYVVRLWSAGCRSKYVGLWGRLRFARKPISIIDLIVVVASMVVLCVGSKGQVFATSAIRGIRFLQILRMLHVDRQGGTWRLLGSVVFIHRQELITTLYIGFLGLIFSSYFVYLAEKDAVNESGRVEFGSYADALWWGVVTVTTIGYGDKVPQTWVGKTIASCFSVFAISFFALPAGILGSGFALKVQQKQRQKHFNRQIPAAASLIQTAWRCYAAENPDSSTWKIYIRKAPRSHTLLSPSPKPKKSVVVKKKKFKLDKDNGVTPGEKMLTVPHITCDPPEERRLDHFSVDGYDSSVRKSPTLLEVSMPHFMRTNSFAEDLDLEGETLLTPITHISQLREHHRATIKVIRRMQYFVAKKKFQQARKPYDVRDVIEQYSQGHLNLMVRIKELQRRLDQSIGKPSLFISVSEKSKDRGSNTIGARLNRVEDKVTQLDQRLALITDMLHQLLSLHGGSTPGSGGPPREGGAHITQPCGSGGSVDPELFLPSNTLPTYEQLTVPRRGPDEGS", "test": "inhibitors of human KCNQ1 channel, primary screen, cell-based, thallium flux, high-throughput (AID 2642);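 also: channel opened by potassium depolarization with thallium stimulus after 20 min compound exposure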", "details": "CHO-K1 KCNQ1, FluxOR thallium flux fluorescence, at 10 µM; hits give high values", "values": [{"molecule": "CCN1N=C(c2ccccc2)CCC1=O", "B-score": "inactive"}, {"molecule": "N#C/C(=C/c1ccc(N2CCCCC2)o1)C(=O)NCCc1c[nH]c2ccccc12", "B-score": "7 (active)"}, {"molecule": "CCOC(=O)N1CCN(C(=O)C2CCN(Cc3ccc(OC)cc3OC)CC2)CC1", "B-score": "inactive"}, {"molecule": "Cc1cc(C)cc(NC(=O)NC2CCCCCCC2)c1", "B-score": "7 (active)"}, {"molecule": "CN1CCN(CCCNC(=O)c2ccc(/C=C3\\Oc4ccccc4N(Cc4ccc(Cl)cc4)C3=O)cc2)CC1", "B-score": "inactive"}, {"molecule": "Cc1cccc(NC(=O)c2cc([N+](=O)[O-])ccc2N2CCN(C)CC2)c1", "B-score": "inactive"}, {"molecule": "FC(F)Oc1ccc(NC(=S)NCc2ccco2)cc1Cl", "B-score": "7 (active)"}, {"molecule": "Cc1ccccc1Cn1c(=O)[nH]c2ccccc21", "B-score": "inactive"}, {"molecule": "CCOC(=O)c1cn(CC)c2cc(F)c(F)cc2c1=O", "B-score": "inactive"}, {"molecule": "COc1ccccc1N1N=C(c2cccs2)CC1c1ccccc1", "note": "(stereo not drawn)", "B-score": "inactive"}, {"molecule": "CCC(O)C1CCN(Cc2cn(-c3ccc(OC)cc3)nc2-c2cccc(F)c2)CC1", "note": "(stereo not drawn)", "B-score": "inactive"}, {"molecule": "Fc1ccccc1COc1cccc2cccnc12", "B-score": "inactive"}, {"molecule": "COc1ccccc1N1CCN(C(=O)c2cn(-c3ccccc3)nc2-c2cccnc2)CC1", "B-score": "inactive"}, {"molecule": "Cc1ccc(S(=O)(=O)Nc2ccc3ncccc3c2)cc1", "B-score": "6 (active)"}, {"molecule": "O=C(CCN1c2ccccc2Sc2ccccc21)Nc1ccccc1", "B-score": "12 (active)"}, {"molecule": "Cc1nn(-c2ncc(C(F)(F)F)cc2Cl)c(=O)n1-c1ccccc1", "B-score": "inactive"}, {"molecule": "CC(C(=O)NCC1CCCCC1)N(C)Cc1cccc(Cl)c1", "note": "(stereo not drawn)", "B-score": "8 (active)"}, {"molecule": "COc1ccc(C2CC(c3cccs3)=NN2c2ccccc2)cc1", "note": "(stereo not drawn)", "B-score": "inactive"}, {"molecule": "C=CCn1c(Cn2nnc3ccccc32)nnc1SCC(=O)N/N=C/c1cc(Br)cc(OC)c1O", "B-score": "inactive"}, {"molecule": "Oc1ccccc1N1CCN(c2ncnc3sc(-c4ccccc4)cc23)CC1", "B-score": "inactive"}, {"molecule": "Cc1ccc(-c2noc(CC(c3ccccc3)c3ccccc3)n2)cc1", "B-score": "7 (active)"}, {"molecule": "O=C(NNC(=O)c1csc(-c2cccnc2)n1)Nc1ccc(Cl)cc1", "B-score": "inactive"}, {"molecule": "CCOC(=O)c1nnn(-c2nonc2-n2cccc2)c1CN1CCC(C(=O)OCC)CC1", "B-score": "inactive"}, {"molecule": "O=C1NC(=Nc2ccc(Cl)cc2)SC1Cc1cccc(Cl)c1Cl", "note": "(stereo not drawn)", "B-score": "inactive"}, {"molecule": "CCc1nnc(NC(=O)CCCSc2nc3ccccc3[nH]2)s1", "B-score": "inactive"}, {"molecule": "O=C(NNC(=O)c1cc(-c2ccccc2Cl)nc2ccccc12)c1csc(N2CCOCC2)n1", "B-score": "inactive"}, {"molecule": "CC(=O)Nc1c2c(nn1-c1cccc(C)c1)CSC2", "B-score": "inactive"}, {"molecule": "O=C(c1c(F)cccc1F)N1CCN(c2ncc(Br)cn2)CC1", "B-score": "inactive"}, {"molecule": "CCCCSc1nc2ccccc2[nH]1", "B-score": "inactive"}, {"molecule": "O=S(=O)(c1ccc(Cl)cc1)c1nc(-c2ccco2)oc1N1CCCCC1", "B-score": "inactive"}, {"molecule": "CSc1ccccc1NC(=O)c1cnc2sc(C)cn2c1=O", "B-score": "inactive"}, {"molecule": "S=C(NCCc1ccccc1)NCC1CCCO1", "note": "(stereo not drawn)", "B-score": "inactive"}, {"molecule": "CCOCc1nnc(NC(=O)CCC2CCCCC2)s1", "B-score": "inactive"}, {"molecule": "CC(=O)Nc1ccc(C(=O)N(C2=NC(C)CS2)c2ccc(Cl)cc2)cc1", "note": "(stereo not drawn)", "B-score": "inactive"}, {"molecule": "CCCc1cc(=O)[nH]c(SCC(=O)Nc2sc3c(c2C#N)CCCC3)n1", "B-score": "inactive"}, {"molecule": "CCC1=Nc2cc(C(=O)NCCN3CCCC3)ccc2Sc2ccc(C)cc21", "B-score": "inactive"}, {"molecule": "CCOC(=O)c1sc(NC(=O)CSc2nc(C)cc(C(F)(F)F)n2)c(C#N)c1C", "B-score": "inactive"}, {"molecule": "CN(C)CCN(C(=O)C1CCCCC1)c1nc2cc3c(cc2s1)OCO3", "B-score": "inactive"}, {"molecule": "O=C(Nc1cccc(Cl)c1)c1cc(S(=O)(=O)N2CCCCC2)c[nH]1", "B-score": "inactive"}, {"molecule": "COc1cccc(NC(=S)NCc2ccco2)c1", "B-score": "inactive"}, {"molecule": "Cc1cc([N+](=O)[O-])ccc1NC1CCCC1", "B-score": "inactive"}, {"molecule": "Brc1ccc(C2CC(c3ccccc3)=Nc3ccccc3N2)cc1", "note": "(stereo not drawn)", "B-score": "10 (active)"}, {"molecule": "O=C(Nc1ccncc1)Nc1ccc(F)cc1", "B-score": "inactive"}, {"molecule": "COc1ccc(-c2cc(C(F)(F)F)nc(NCc3cccnc3)n2)cc1", "B-score": "inactive"}, {"molecule": "CCCNC(=O)c1ccc(N2CCC3(CC2)CC(c2ccc(Cl)cc2)=NO3)c([N+](=O)[O-])c1", "B-score": "inactive"}, {"molecule": "CCCc1cc(=S)n2c([nH]c3ccccc32)c1C#N", "B-score": "8 (active)"}, {"molecule": "COC(=O)CNS(=O)(=O)c1ccc(OC)cc1", "B-score": "inactive"}, {"molecule": "CC(C)N(C(=O)Cn1cc(S(=O)(=O)CC(=O)N2CCOCC2)c2ccccc21)C(C)C", "B-score": "inactive"}, {"molecule": "O=C(CNS(=O)(=O)c1ccccc1)NCC(=O)OCc1ccccc1F", "B-score": "inactive"}, {"molecule": "CC(=O)N(C1=C(Cl)C(=O)c2ccccc2C1=O)c1ccc(C(=O)O)cc1", "B-score": "17 (active)"}, {"molecule": "O=C(CCCN1C(=O)/C(=C\\c2ccccc2)SC1=S)Nc1ccccc1O", "B-score": "inactive"}, {"molecule": "O=C(NCC(F)(F)F)Nc1nnc(C(F)(F)F)s1", "B-score": "6 (active)"}, {"molecule": "O=S(=O)(NCc1ccc(Cl)cc1Cl)c1cccs1", "B-score": "inactive"}, {"molecule": "CCc1cc(C(N)=O)c(NC(=O)c2ccc(OC)cc2)s1", "B-score": "inactive"}, {"molecule": "COC(=O)c1cc(NC(=O)c2cc(C(C)(C)C)nn2Cc2cccc(C)c2)ccc1N1CCOCC1", "B-score": "6 (active)"}, {"molecule": "O=C(CCN1C(=O)c2ccccc2C1=O)Nc1ccncc1", "B-score": "inactive"}, {"molecule": "CSCCC(NC(=O)COc1ccccc1)C(=O)OCCOc1ccc(Br)cc1", "note": "(stereo not drawn)", "B-score": "inactive"}, {"molecule": "Cc1nc(N2CCC(C)CC2)c2c(C)c(C(=O)Nc3cc(F)ccc3C)sc2n1", "B-score": "inactive"}, {"molecule": "CCCCn1c(SCc2ncc(-c3ccccc3)o2)nc2cc(S(N)(=O)=O)ccc21", "B-score": "inactive"}, {"molecule": "CCOC(=O)c1cc2sccc2n1Cc1ccc(C#N)cc1", "B-score": "inactive"}, {"molecule": "COc1ccc(-n2c(C)cc(C(=O)COC(=O)c3cc(OC)c(OC)cc3NC(=O)c3cccs3)c2C)cc1", "B-score": "inactive"}, {"molecule": "CN(C)N(C)C(=O)C(O)(c1ccccc1)c1ccccc1", "B-score": "inactive"}, {"molecule": "Cc1ccc(-n2ncc(C(=O)NC3CC3)c2C2CCN(C(=O)OC(C)(C)C)CC2)c(C)c1", "B-score": "inactive"}, {"molecule": "O=C(c1ccncc1)N1CCN(S(=O)(=O)c2cc(C(F)(F)F)cc(C(F)(F)F)c2)CC1", "B-score": "6 (active)"}, {"molecule": "O=C(CSc1nnc(SCc2ccc(F)cc2)s1)Nc1ccc(C(=O)O)cc1", "B-score": "inactive"}, {"molecule": "Cc1ccc(CSc2nc(-c3ccccc3)c(C#N)c(=O)[nH]2)cc1", "B-score": "inactive"}, {"molecule": "CCC(C)N1C(=O)S/C(=C/c2ccc(Sc3nc4ccccc4[nH]3)o2)C1=O", "note": "(stereo not drawn)", "B-score": "13 (active)"}, {"molecule": "Cc1nc(-c2ccc(Cl)cc2)sc1C1(C)CC(c2ccc(Br)cc2)=NO1", "note": "(stereo not drawn)", "B-score": "inactive"}]}]}
